Measured values as given in PubChem BioAssay.
The source made the active and inactive calls.

Key:
Albumin (Bos taurus) = Albumin (Bos taurus) (UniProt P02769); assay: bovine serum albumin binders on microarray, profiling panel, artefact control for SMM control protein annotation, biochemical, small-molecule microarray, Alexa647 label, 635/667 nm fluorescence (AID 1118); conditions: BSA-A647 binding, fluorescence 635 nm, higher = more signal;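 also: score merges 667 nm emission intensity and signal-to-noise per printed compound spot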
[1] = small-molecule microarray binders of probe aXIP, primary screen, biochemical, NeuroSMM set, 635/667 nm fluorescence (AID 1119); conditions: higher = more signal, called active from +8 up or from −8 down;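 also: probe is the protein aXip251-270 applied at 1 µg/mL to compound-printed slides; binding of probe to printed compounds measured as 667 nm fluorescence plus signal to noise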
[2] = small-molecule binders of probe aNOTCH3, primary screen, biochemical, small-molecule microarray, 635/667 nm fluorescence (AID 1120); conditions: higher = more signal;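 also: probe is a biotin-tagged antibody raised against NOTCH3 rather than NOTCH3 protein; score merges spot fluorescence near 667 nm with spot signal to noise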
[3] = small-molecule binders of probe aNOTCH2, primary screen, biochemical, small-molecule microarray, 635/667 nm fluorescence (AID 1121); conditions: higher = more signal;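 also: score merges feature fluorescence read at 667 nm with its signal to noise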
[4] = target: Carbonic anhydrase 2 (Homo sapiens) (UniProt P00918); assay: CAII small-molecule binders, profiling panel, biochemical, small-molecule microarray, Alexa647-labelled CAII (AID 1122); conditions: CAII-A647 binding fluorescence, higher = more signal
[5] = COS7 lysate on small-molecule microarray, probe aHis, 635 nm (AID 1123); conditions: COS7 cell lysate, fluorescence, higher = more signal;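 also: z-score combines 667nm fluorescence intensity with signal-to-noise per printed compound spot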
[6] = compound binding in COS7 lysate, probe aLAP1, primary screen, cell lysate, small-molecule microarray (AID 1124); conditions: probe aLAP1, fluorescence, higher = more signal;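 also: lysate comes from COS7 cells expressing LAP1 and is applied at 0.3 µg/mL; score merges spot fluorescence near 667 nm with signal-to-noise over triplicate slides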
Sam68 (KHDRBS1) = assay: Sam68 small-molecule binders, primary screen, biochemical, small-molecule microarray, 635 nm fluorescence (AID 1125); conditions: small-molecule microarray binding, higher = more signal;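 also: score merges 667 nm channel intensity with signal to noise over triplicate slides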
[7] = system: Chordin-like protein 2 (CHRDL2); assay: CHRDL2 small-molecule binders, primary screen, biochemical, small-molecule microarray, 635 nm fluorescence (AID 1126); conditions: small-molecule microarray binding, fluorescence 635 nm; higher = more signal;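 also: printed compound slides probed with Chrdl2 protein at 4 µg/mL for 1 h at 4 C; score merges 667 nm emission intensity with signal to noise over three replicate slides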
[8] = target: Concanavalin-A (Canavalia ensiformis) (UniProt P02866); assay: ConA small-molecule binders, primary screen, artefact control for SMM control protein annotation, biochemical, small-molecule microarray, Alexa647 label, 635 nm (AID 1127); conditions: ConA-A647 binding fluorescence, higher = more signal;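 also: z combines 667 nm emission intensity with signal-to-noise across three replicate slides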
Concanavalin-A (Canavalia ensiformis), sequence (P02866 whole entry, looked up): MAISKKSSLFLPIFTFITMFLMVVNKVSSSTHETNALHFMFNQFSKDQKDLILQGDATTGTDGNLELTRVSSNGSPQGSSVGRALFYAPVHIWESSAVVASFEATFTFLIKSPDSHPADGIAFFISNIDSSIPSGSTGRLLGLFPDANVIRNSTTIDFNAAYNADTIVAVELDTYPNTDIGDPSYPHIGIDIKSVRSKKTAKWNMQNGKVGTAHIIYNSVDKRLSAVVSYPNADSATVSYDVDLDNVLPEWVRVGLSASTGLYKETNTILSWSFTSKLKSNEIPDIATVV

Albumin (Bos taurus), sequence (P02769 whole entry, looked up): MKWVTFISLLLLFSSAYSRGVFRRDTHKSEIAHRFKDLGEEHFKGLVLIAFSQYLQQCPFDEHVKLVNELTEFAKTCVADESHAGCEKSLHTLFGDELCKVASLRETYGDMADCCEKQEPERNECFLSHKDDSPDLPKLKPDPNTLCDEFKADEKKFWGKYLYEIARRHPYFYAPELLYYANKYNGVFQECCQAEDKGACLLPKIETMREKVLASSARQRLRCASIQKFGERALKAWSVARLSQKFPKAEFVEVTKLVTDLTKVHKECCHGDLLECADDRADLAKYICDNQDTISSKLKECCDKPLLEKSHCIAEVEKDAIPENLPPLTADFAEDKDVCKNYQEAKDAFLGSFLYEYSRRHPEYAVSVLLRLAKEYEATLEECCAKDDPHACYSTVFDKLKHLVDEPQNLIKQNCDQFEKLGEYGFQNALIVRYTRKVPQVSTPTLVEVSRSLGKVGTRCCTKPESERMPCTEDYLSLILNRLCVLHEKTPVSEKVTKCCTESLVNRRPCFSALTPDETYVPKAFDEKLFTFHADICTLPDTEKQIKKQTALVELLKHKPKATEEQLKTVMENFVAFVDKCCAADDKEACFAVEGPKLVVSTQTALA

Row | SMILES | composite z-score (Albumin (Bos taurus)) | composite Z-score [1] | composite z-score [2] | composite z-score [3] | composite z-score [4] | composite z-score [5] | composite z-score [6] | composite z-score (Sam68 (KHDRBS1)) | composite z-score [7] | composite z-score [8]
1 | O=C1OCCC=C[C@H]2OC34C=CCN(Cc5ccccc5)C(=O)[C@H]3N(CCO)C(=O)[C@@H]4C12 (stereo not given in full) | -0.121 | -0.141 (inactive) | -0.0967 | -0.19 | 0.459 | -0.59 | -0.227 | -1.04 | -0.849 | -1.18
2 | CO[C@H]1O[C@H](CO)[C@@H](OC(=O)Nc2ccc(Oc3ccccc3)cc2)[C@H](OC(=O)Nc2ccccc2-c2ccccc2)[C@H]1OC(=O)Nc1ccccc1-c1ccccc1 | 0.892 | -0.0478 (inactive) | 0.289 | -0.0519 | 0.442 | 2.68 | 1.26 | 1.31 | 0.203 | 1.18
3 | CN1CCC(CCCO)=CC1C1CC1 (stereo not given) | -0.958 | 3.24 (inactive) | -0.0918 | -0.181 | 0.299 | 0.238 | -0.569 | 0.0585 | 0.39 | 0.066
4 | C[C@@H]1CC[C@H]2C(=O)N3CCC[C@H]3C(=O)N2[C@H]1c1ccc(Br)cc1 | -0.295 | 0.734 (inactive) | -0.261 | -0.174 | -0.213 | 0.233 | 0.123 | -0.0235 | 0.536 | -0.377
5 | C/C(=N\O)C(=O)NCCCCCNC(=O)OCc1ccccc1 | 0.487 | 0.179 (inactive) | 0.0066 | -0.0942 | 0.355 | 0.332 | 0.199 | 0.639 | 0.367 | 0.818
6 | CC(C)[C@H]1NC(=O)[C@@]23C(=O)N[C@@H](Cc4ccccc4)C2[C@H](C)[C@@]2(C)O[C@H]2C3/C=C/C/C=C\CNC(=O)[C@H](C)NC1=O (stereo not given in full) | -0.255 | -0.0247 (inactive) | -0.25 | -0.218 | 0.811 | -0.281 | -0.258 | -0.762 | -0.433 | -0.671
7 | CN(C)c1ccc(C(O)C2C=CC3C(=O)NC(=O)C3N2Nc2ccc(Cl)cc2Cl)cc1 (stereo not given) | 0.667 | 0.66 (inactive) | 0.0961 | 0.046 | 0.735 | 2.51 | 0.305 | 0.708 | -0.0762 | 0.332
8 | CC(C)[Si]1(C(C)C)OCc2cc(C3CC3)nc(-c3ccccc3)c21 | -0.613 | -0.536 (inactive) | -0.295 | -0.12 | 0.112 | -0.57 | -0.683 | -0.124 | -0.161 | -0.26
9 | CC(C)(C)OC(=O)CC[C@]1(C(=O)N2CCCCC2)N=C(c2ccc(OCCCO)cc2)O[C@H]1c1ccccc1 | 0.806 | -0.0084 (inactive) | 0.261 | -0.127 | 0.741 | 2.94 | 0.708 | 1.28 | 0.261 | 1.13
10 | C=CCN1C(=O)[C@@]2(Cc3ccccc3)N=C(c3ccc(OCCCO)cc3)O[C@H]2c2ccccc21 | 0.174 | 1.06 (inactive) | 0.0635 | 0.2 | 0.622 | 2.83 | 0.66 | 1.29 | 1.23 | 1.15
11 | C=C(COC)/C(=C/C[C@@H](OC(C)=O)c1cccc(OCCO)c1)c1cc(C(=O)OC)ccc1OC | -0.458 | -0.574 (inactive) | -0.0729 | -0.125 | 0.402 | -0.194 | -0.315 | 0.539 | -0.458 | -0.937
12 | Cc1ccccc1C(O)C1C=CC2C(=O)N(c3ccccc3)C(=O)C2N1Nc1ccc(C#N)cc1 (stereo not given) | 1.04 | 1.4 (inactive) | 0.841 | 0.417 | 0.652 | 2.87 | 1.37 | 1.31 | 0.632 | 1.18
13 | CSCC[C@@H]1NC(=O)CC=C[C@@H](C)COC(=O)[C@H](CCSC)NC(=O)CC=C[C@@H](C)COC1=O | -0.767 | 0.559 (inactive) | -0.205 | -0.135 | -0.342 | -0.45 | -0.524 | -0.32 | 1.39 | -0.796
14 | COc1cc2c(cc1OC)CN(C(=O)[C@@H]1[C@H]3C(=O)O[C@H](c4ccccc4)[C@H](c4ccccc4)N3[C@H](c3ccccc3OCCO)[C@@]13C(=O)Nc1ccccc13)CC2 | 0.665 | -0.316 (inactive) | 0.746 | -0.112 | 0.609 | 0.938 | 1.31 | 1.2 | 0.182 | 0.997
15 | C=CC(=O)O[C@@H](Cc1ccccc1)[C@H]1C2C=CCCC=C2CN1Cc1cccc(Cl)c1 (stereo not given in full) | -0.421 | 0.565 (inactive) | -0.0057 | -0.112 | -0.794 | -0.323 | -0.454 | -2.7 | -0.605 | -0.965
16 | COC(=O)Cn1c(C(=O)N2CCCC2)cc2c1C[C@H]1CN(C(=O)c3ccccc3)[C@@](Cc3ccccc3)(C(=O)OC)[C@@H]21 | 1.06 | 0.0529 (inactive) | -0.0647 | 0.0292 | 0.752 | 1.99 | -0.263 | 0.185 | -1.13 | 0.831
17 | CC(C)[Si]1(C(C)C)O[C@@H](c2ccccc2)c2cc(C3CC3)nc(-c3ccc(Oc4ccccc4)cc3)c21 | -1.01 | -0.233 (inactive) | -0.157 | -0.125 | -0.289 | -0.346 | -0.0034 | -0.906 | -0.408 | -1.27
18 | O=C1OCC=C[C@H]2OC34C=CCN(Cc5ccccc5)C(=O)[C@H]3N(CCCCCO)C(=O)[C@@H]4[C@@H]12 (stereo not given in full) | -0.711 | 1.78 (inactive) | -0.231 | -0.207 | 0.605 | 0.096 | -0.493 | -0.673 | -0.99 | -1.11
19 | CCOC(=O)[C@H]1C/C=C/C[C@H](C(=O)OCC)C(=O)O[C@H]2[C@@H](OC)O[C@H](CO)[C@@H](OC(=O)Nc3ccc(Br)cc3)[C@@H]2OC1=O | 0.827 | 0.285 (inactive) | -0.122 | -0.0863 | 0.516 | 2.22 | 0.704 | 1.3 | -0.12 | 1.09
20 | CO[C@H]1COC(=O)[C@H](Cc2ccccc2)NC(=O)CC=C[C@@H](C)[C@H](OC)COC(=O)CC=C[C@@H]1C | -0.108 | -0.225 (inactive) | 0.0319 | -0.0211 | -0.142 | 0.199 | -0.47 | 0.588 | 0.53 | 0.296
21 | C=C(/C(=C/C[C@@H](OC(=O)c1ccncc1)c1ccc(CO)o1)c1cnc2ccccc2c1)C(C)C | 0.485 | 0.0431 (inactive) | 0.0225 | -0.132 | 0.557 | 0.606 | 0.367 | 1.3 | 1.21 | 1.17
22 | CCCC[C@@H]1C[C@H]1[C@@H](NC(=O)c1cccs1)c1ccc(Cl)cc1 | 0.804 | 2.33 (inactive) | -0.201 | -0.0956 | -0.346 | 1.08 | -0.0875 | -0.858 | -1.66 | -0.782
23 | C=CCC(OC(C)=O)[C@@H]1[C@@H](N(Cc2ccc(-c3ccccc3)cc2)C(=O)c2ccc(-c3ccccc3)cc2)c2cc(OCCCO)ccc2N1C(=O)Cc1ccc(OC)cc1 (stereo not given in full) | 0.4 | 0.344 (inactive) | 0.0065 | -0.183 | 0.0703 | 0.0095 | 0.061 | 0.0768 | -0.0682 | 0.411
